Reference: PubChem BioAssay AID1259336 (Sattelle Laboratory, UCL Respiratory, Division of Medicine, …, 2017)
Calls of active or inactive are those of the source. Rule as the data show it: active = log2 fold change growth below about -1.8; inactive = the rest.

Assay: C. elegans growth inhibition, whole organism, log2 fold change (AID 1259336);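 also: growth scored by imaging after five days at 20 °C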
Conditions: anthelmintic screen, stronger effect = lower value

SMILES | log2 fold change growth
Cc1cc(NCCc2ccccc2)nc(/N=C(\N)Nc2ccc(Cl)cc2)n1 | 0.186 (inactive)
CCc1nc2ccccc2n1C[C@H](O)COc1cc(C)ccc1Cl | 0.0644 (inactive)
CC[C@H](NC(=O)c1ccccc1NC(=O)c1ccc(C)cc1)C(=O)OC | 0.0874 (inactive)
O=C1[C@@H](Oc2ccccc2)[C@@H](c2ccc(Cl)cc2)N1CCn1cnc2c(NCc3ccccc3)ncnc21 | -0.167 (inactive)
O=C(c1ccco1)N(CCCn1ccnc1)c1nc2c(Cl)cccc2s1 | -2.18 (active)
CC1=Nc2ccc(Cl)cc2[C@@](O)(c2ccc(C)cc2)N1CCN1CCCCC1 | 0.034 (inactive)
OCc1ccc(-c2cncc(Nc3cccc(Cl)c3)c2)cc1 | -0.873 (inactive)
CC(C)c1ncc(-c2ccncc2)c(C2CCC(CNC(=O)c3cccnc3)CC2)n1 (stereo not given) | -0.0296 (inactive)
CCOC(=O)NC(=O)c1ccsc1NC(=O)c1nc2ccccc2s1 | -3.88 (inactive)
Nc1cccnc1Nc1ccc(Cl)cc1 | 0.497 (inactive)
CC(=O)NC[C@@H]1CN(c2ccc(N3CCOCC3)c(F)c2)C(=O)O1 | -0.257 (inactive)
CC(C)N=c1cc2n(-c3ccc(Cl)cc3)c3ccccc3nc-2cc1Nc1ccc(Cl)cc1 | 0.0581 (inactive)
Cc1cnc(N2CCN[C@@H](Cc3ccccc3)C2)nc1Oc1ccc(-n2ccnc2)cc1 | 0.245 (inactive)
COc1cc2ncnc(NC3CCN(Cc4ccccc4)CC3)c2cc1OC | -0.116 (inactive)
NCCC[C@@](N)(C(=O)O)C(F)F | 0.109 (inactive)
